Assay results as given in ChEMBL document CHEMBL3988442, “University of Dundee, Small-Polar-MMV Screening Library” (2021).
About 13,000 (27%) of roughly 48,000 compounds showed an effect of 50% or more. Some of the results follow.

Each compound was assayed on Wolbachia pipientis (assay: Anti-Wolbachia Cell-Based Screen). Details: 5 µM.
Format: functional
Parameters: scale not given: in the data most compounds retested in dose-response had high values

SMILES	Percent Effect [%]
COc1ccc(Br)cc1CCC(=O)N1CCCC1	-8.693
COCCCn1ccc(NC2CCOCC2)n1	12.54
O=C(c1cnnn1-c1ccccc1)N1CCCC(c2ccn[nH]2)C1 (stereo unspecified)	106
O=C(C1=CCCCC1)N1CCO[C@H]2[C@H](Oc3ccccn3)CC[C@@H]21.O=C(O)C(F)(F)F	-5.477
CCc1ccc(CN2CCN(C(=O)C(C)C)[C@@H]3CS(=O)(=O)C[C@@H]32)cc1	-2.722
Cc1cc(CNc2ccc(C(F)(F)F)cc2)no1	98.51
Cc1nc2c(NCC(C)N(C)c3ccccc3)ncnc2o1 (stereo unspecified)	-36.58
CC(=O)Nc1cccc(C(=O)N2CCc3c(nc(N(C)C)[nH]c3=O)C2)c1	-4.662
CC(C)[C@@H]1CN(Cc2ccccc2C#N)C[C@H]1C(=O)O	-3.453
O=C(C1CCOC1)N1CC2(CCN(c3ccccc3)C2)C1 (stereo unspecified)	126.5
CCOC(=O)N1CCN(c2nc(N)c3ccccc3n2)CC1.Cl	10.93
CS(=O)(=O)CCN(CCc1cccc(F)c1)C1CC1	102.8
CC(C#N)CSc1ccccc1NCC(=O)NCc1ccccc1 (stereo unspecified)	17.5
CC(C)c1nc(O)c2nnn(C[C@@H]3CCCN(Cc4cccs4)C3)c2n1	127
CC(=O)N1CCN(Cc2coc(-c3cccc(F)c3)n2)CC1	97.72
Clc1cc(N2CCN(C3CCOCC3)CC2)nc2[nH]ccc12	109.8
Cc1nc(N2CCN(C(=O)c3ccsc3)CC2)c2cnn(C)c2n1	2.047
Cc1nc(C2CCCN(C(=O)Cn3ccccc3=O)C2)no1 (stereo unspecified)	-7.453
CN(C)C(=O)N1CCC(C2C(=O)Nc3ccccc32)CC1 (stereo unspecified)	-38.16
Cc1ccccc1-n1cc(-c2ccnc(N[C@@H](CO)C(C)C)n2)cn1	-0.1007
Cc1nnc(CNC(=O)CC2CCc3ccccc32)o1 (stereo unspecified)	1.636
O=C(O)C(F)(F)F.c1cc(C2CC2)n2cnc(C3CN(Cc4nccs4)CCO3)c2c1 (stereo unspecified)	7.631
CC(C)NC(=O)CCN1CCC(C(=O)c2cc(F)ccc2F)CC1	-38.81
CS(=O)(=O)CCSC1CCN(c2ccccc2F)C1=O (stereo unspecified)	-0.4258
Cc1csc(N2CCCN(C(=O)c3cccs3)CC2)n1	5.258
Cc1ccc(CNC(=O)CN(C)CC2CCN(CCO)CC2)s1	-11.99

SMILES	Percent Effect [%]
Cc1cccc(Cn2nc(C3CCNCC3)n(-c3ccccc3)c2=O)c1	2.339
c1ccc2[nH]c(C3CCN(Cc4nc(C5CC5)no4)CC3)cc2c1	8.105
c1cncc(COCC2CN(Cc3ccco3)Cc3ccnn3C2)c1 (stereo unspecified)	-0.3306
Cc1nccc(-c2ccccc2)c1C(=O)N1CCC2(CCCO2)CC1	-10.01
Cc1nc[nH]c1CN(Cc1ccc(F)cc1)C1CC(C)(C)NC(C)(C)C1	102.8
CN1CCN(C[C@@H]2CN(C(=O)c3ccccc3C#N)C[C@@H]2CO)CC1	6.523
CC(NCC(=O)Nc1ccc(N2CCCCCC2)cc1)c1cccs1 (stereo unspecified)	140.9
CC(C)Cc1noc(CN2CCN(C(=O)c3ccco3)CC2)n1	-2.17
CC(C)CNC(=O)N1CCC2(CC1)OC(C(N)=O)Cn1ccnc12.O=C(O)C(F)(F)F (stereo unspecified)	99.99
O=C(O)C(F)(F)F.O=C1N(CC2CCCC2)CCC12CCN(c1ncc(F)cn1)CC2	111.9
Nc1nccc(C2CCN(c3cnccn3)C2)n1 (stereo unspecified)	100.6
CS(=O)(=O)N1CCCC12CCCN(S(=O)(=O)c1cc(F)cc(F)c1)C2 (stereo unspecified)	-5.366
O=c1[nH]nc(CCCN2CCOCC2)n1Cc1cccc(F)c1	102.2
CCCNC(=O)c1cc(-c2ccn(C(C)C)n2)n2ccccc12	-14.06
CCN(CC1CCCO1)C(=O)CSCC(=O)Nc1ccc(C)cc1 (stereo unspecified)	18.9
COCCN1CCC(NCc2cccc(C)c2)C1 (stereo unspecified)	89.68
CCNc1ncc(C(=O)NCCc2csc(-c3ncccn3)n2)cn1	-22.07
Cc1[nH]c(=O)[nH]c(=O)c1CN1CCCC(CCc2c(F)cccc2F)C1 (stereo unspecified)	-22.77
CCOc1nnc(CN(C)C2CCCN(c3ccc(C)nn3)C2)s1 (stereo unspecified)	91.1
Cc1cccc(COCC2c3nnn(C)c3CCN2Cc2ccoc2)n1.O=C(O)C(F)(F)F.O=C(O)C(F)(F)F (stereo unspecified)	-0.8413
c1cncc(CNc2cccc(OCCN3CCCCC3)c2)c1	1.449
CCOC1CCN(C(=O)c2csc(S(N)(=O)=O)c2)CC1	18.04
Cc1ncc(S(C)(=O)=O)c(N2CCCCCC2)n1	3.738
O=C(O)CCc1cc2n(n1)CCN(Cc1ccc3[nH]ccc3c1)C2	-14.18
Cc1ncccc1OC1(C(=O)NCCCN2CCOCC2)CCNCC1	-8.588
Cc1c(NC(=O)C(C)N(C)C)c(=O)n(-c2ccccc2)n1C (stereo unspecified)	117.4

SMILES	Percent Effect [%]
NCCO[C@H]1C[C@@H](O)C12CCN(Cc1c(F)cccc1F)CC2	-12.61
O=C(CCOc1cccc(F)c1)N1CCCC(n2cccn2)C1 (stereo unspecified)	114
CC(=O)N(C)c1nc(CN2CCN(c3nccs3)CC2)cs1	-57.57
CCOCC(O)CN1CCN(C(=O)CC(C)C)CC1 (stereo unspecified)	-1.349
Cc1cnc(N2CCC3(CCC(C(=O)NC(C)C)OC3)CC2)nc1 (stereo unspecified)	-9.523
CCCS(=O)(=O)NCC(C)c1ccc(F)c(F)c1 (stereo unspecified)	-6.211
O=C(C1CCOC1)N1CCc2ncnc(NC3CCC3)c2CC1 (stereo unspecified)	-0.188
O=C(N[C@H]1CN(c2nc(CO)cs2)C[C@@H]1C1CC1)C1CCCCC1	92.34
CC1CN(C(=O)CN(Cc2ccco2)Cc2cccs2)CCO1 (stereo unspecified)	127.8
Cc1cc(NCc2nnc3n2CCCCC3)n2nc(C)c(C)c2n1	-13.55
CC(CS(C)(=O)=O)NCc1cc(Cl)ccc1F (stereo unspecified)	6.588
O=C(NCC1CC1)[C@@H]1CCO[C@@H]2CCN(c3ncccn3)C[C@@H]21.O=C(O)C(F)(F)F	-3.49
C=C(C)CN1CCC(NC(=O)NCCc2ccccc2OC)CC1	1.808
O=C1NCCN2CCN(C(=O)Nc3ccc(-c4ccccc4)cc3)CC12 (stereo unspecified)	-8.363
CC(C)c1nc(S(=O)(=O)N(C)c2ccc(F)cc2)c[nH]1	-3.559
CSc1nccc(N2CCCC(c3nccn3C(C)C)C2)n1 (stereo unspecified)	6.418
O=C(Cn1ccc(=O)[nH]c1=O)NCc1cccnc1OCC(F)(F)F	7.684
CC(C)(C)n1ncc(NCC(O)c2ccc(F)c(F)c2)c(Cl)c1=O (stereo unspecified)	100.9
Cc1cc(C)n(C2CN(c3nc(-c4ccncc4)nc4c3CCC4)C2)n1	-1.448
CC(=O)N1CC[C@H]2OCC[C@@]2(C(=O)NCc2ccco2)C1	16.6
CC1(C(N)=O)CN(CC2CCC2)CCO1 (stereo unspecified)	100.1
N#Cc1cnc(N2Cc3cnn(Cc4ccc(F)cc4)c3C2)nc1N	-0.8846
CNC(=O)c1ccc(-c2ccccc2)n1C	-8.126
Cc1ccc2c(c1)SCC(=O)N2CC(=O)N1CCCC1c1cc(C)on1 (stereo unspecified)	-2.59
Cc1ccc(C(=O)NCc2ccc(N(C)C)cc2)cn1	-15.59
O=C(CS(=O)(=O)c1ccccc1Cl)NC1CCCCNC1=O (stereo unspecified)	7.591

SMILES	Percent Effect [%]
COCCNC(=O)NCCCOC1CCCc2ccccc21 (stereo unspecified)	-3.457
O=C1CC2(CCN(CCCO)CC2)CN1Cc1ccc(F)c(F)c1	111.9
CSc1c[nH]nc1NS(=O)(=O)c1cc(F)ccc1C	-3.23
CCOCc1nc(N2CCCC2)sc1C(=O)NCCC(=O)OCC	118
NC(=O)COc1cccc(C(=O)Nc2cnc3n2CCCC3)c1	11.29
CSc1nnc(CC2CCN(C(=O)CCc3cccnc3)CC2)n1C	-9.622
CCC1CCCCCN1C(=O)c1ccc(N2CCC(O)CC2)cc1 (stereo unspecified)	94.71
CS(=O)(=O)N1CCCC1CS(=O)(=O)c1ccccc1 (stereo unspecified)	121.3
Cc1nnc(CN2CCN(C)C3(CCNC(=O)CC3)C2)s1 (stereo unspecified)	-6.186
N#Cc1cccc(CN2C[C@H](OCC3CCOCC3)[C@H]3COC[C@H]32)c1.O=C(O)C(F)(F)F	-3.694
CCN1CCN(c2ccc(F)cc2C(C)NCc2ccccn2)CC1 (stereo unspecified)	9.781
CCOCCn1nc(C)cc1C(=O)N1CC[C@](C)(O)C(C)(C)C1	2.862
Cc1nccn1C1CCCN(C(=O)c2ccc3c(c2)CCC3)C1 (stereo unspecified)	108.9
Cc1noc(C2CCCN(C(=O)c3ccc(F)cc3F)C2)n1 (stereo unspecified)	-2.652
COc1cc(N(C)CCC(O)c2ccccc2)ncn1 (stereo unspecified)	13.13
Cc1ccccc1CN1CCCN(S(=O)(=O)N(C)C2CCCCC2)CC1	-4.096
CC(C)c1cc(NCC(C)N2CCCC2)n2nccc2n1 (stereo unspecified)	-22.52
COc1ccc(N(C(=O)Cc2ccc(C)nc2)C(C)C)cc1F	-2.597
Cc1ccc(NC(=O)NCCCc2n[nH]c(N)c2C#N)cc1	1.349
COc1ccc2nnc(CCC(=O)Nc3nc4c(s3)CCCC4)n2n1	139.1
CCCc1cc(CNC(=O)Cc2cc(C)no2)on1	0.033
CCC(CNC1CCN(C(C)=O)CC1)Oc1cccc(C)c1 (stereo unspecified)	3.033
COC[C@@]12CCO[C@@H]1CCN(Cc1ccccc1OC)C2.O=C(O)C(F)(F)F	-18.26
